ERAP1 HTS inh = human ERAP1 aminopeptidase inhibitors, primary screen, biochemical, single point, plate reader | recombinant ERAP1, Leu-AMC fluorescence, 60 min | inhibition, % at 10.7 µM | 0.15% of 340,000 active | AID 652197, 2013;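 active means mean replicate inhibition of at least 30%, or all replicates individually reaching that 30% level; inactive means mean below 30% and not every replicate reaching it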;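 further: 0% = neutral control wells and 100% = L-leucinethiol positive control wells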
PGC1a acetyl inh = inhibitors of PGC1a acetylation signal, primary screen, cell-based, U2OS, AlphaScreen, inhibitor mode. 0.17% of 350,000 active. inhibition, % at 15.6 µM. AlphaScreen anti-acetyl-lysine; with virally co-expressed GCN5 acetyltransferase. AID 651687, 2012;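 active means every replicate shows inhibition of at least 40%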;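 further: 0% = neutral control wells and 100% = positive control wells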
PglD DTNB = C. jejuni PglD acetyltransferase inhibitors, primary screen, biochemical, DTNB colorimetric, single point. purified PglD enzyme, DTNB colorimetric CoA detection. UDP-N-acetylbacillosamine N-acetyltransferase PglD (Campylobacter jejuni). 0.098% of 360,000 active. inhibition, % at 12.5 µM. AID 602405, 2012; in the data active means inhibition above about 16%, passing the limit was not always enough
ERp5 block = inhibitors of ERp5-driven insulin aggregation, primary screen, biochemical, turbidity, absorbance 650 nm, single point; inhibition, % at 9.99 µM; 90 min; AID 651711, 2012; 0.05% of 350,000 active;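 active means mean replicate inhibition above about 25%, with every replicate also reaching it, limit read from the data, passing the limit was not always enough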
Target sequence (Q15084 whole entry, looked up): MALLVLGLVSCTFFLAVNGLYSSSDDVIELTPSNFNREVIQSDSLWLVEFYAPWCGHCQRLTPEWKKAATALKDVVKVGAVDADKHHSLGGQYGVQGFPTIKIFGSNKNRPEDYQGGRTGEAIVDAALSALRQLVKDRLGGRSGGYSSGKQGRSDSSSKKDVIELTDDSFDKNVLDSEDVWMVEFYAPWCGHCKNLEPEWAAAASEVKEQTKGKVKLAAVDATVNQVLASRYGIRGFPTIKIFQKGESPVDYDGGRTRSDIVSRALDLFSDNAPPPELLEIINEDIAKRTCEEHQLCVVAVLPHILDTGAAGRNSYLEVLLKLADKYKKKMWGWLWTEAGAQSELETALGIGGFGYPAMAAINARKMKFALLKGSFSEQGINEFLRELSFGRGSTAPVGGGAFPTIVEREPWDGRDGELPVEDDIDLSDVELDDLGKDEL
CaV13 ICDI inh = Disruptors of the CACNA1D IQ motif to Ca2+-dependent inactivation inhibitor domain association, primary screening, Förster resonance energy transfer in intact living …; HEK cells, CFP/YFP FRET ICDI-IQ, plate reader, 10 min; percent FRET-ratio fall versus neutral wells; 0.098% of 340,000 active; inhibition, % at 12.3 µM;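 active means mean replicate inhibition of at least 30% and at least 1% of replicates passing that level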;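 further: 0% = median of the neutral control wells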
PDI turbidity = inhibitors of human PDI, primary screen, biochemical, turbidity, single point, plate reader; PDI insulin aggregation turbidity, A650, 90 min; inhibition, % at 10 µM; 0.052% of 350,000 active; AID 588391, 2011;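 active means mean inhibition across replicates of 30% or more, whatever share of single replicates reach that level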
* = called active by the depositor; x = no result shown; ! = repeats disagree. In the library only some 0.46% were active in any assay of this set; here they are far more common.

SMILES	ERAP1 HTS inh	PGC1a acetyl inh	PglD DTNB	ERp5 block	CaV13 ICDI inh	PDI turbidity
Clc1ccc2c(c1)C(OC1CN3CCC1CC3)c1ccccc1CS2 (stereo unspecified)	-2.9	-12.3	-1.2	-3.3	-4.7	1.7
C/C=C/c1ccc(C2[C@@H]3CN(C(=O)C4CC4)C[C@H]2N3)cc1 (stereo partly specified)	-4.2	0.8	x	-3.4	x	x
C[N+]1(C)CCC(OC(=O)C(c2ccccc2)c2ccccc2)CC1	92.4*	-8.0	-1.8	-3.3	-4.6	0.2
CCCC[C@@H](C)C[C@@H](C)C(=O)N(C)[C@@H](CC(C)C)C(=O)N[C@H](C(=O)N(C)[C@H](C(=O)N1C[C@@H](O)C[C@H]1C(=O)N1C(=O)C=C[C@@H]1C)C(C)C)C(C)OC(C)=O (stereo partly specified)	x	x	-2.4	x	x	37.2*
O=C(Cc1ccccc1)N1CCCCN2[C@@H](CO)[C@@H](c3ccc(-c4ccccc4)cc3)[C@@H]2C1	-1.2	6.2	9.4	2.0	x	x
CC(O)C1C=CC=CC(=O)OC2CC3OC4C5OC5(C)C(O)CC4(COC(=O)C(O)C(C)CCO1)C2(C)C31CO1 (stereo unspecified)	-0.6	86.9*	x	-1.0	-10.0	3.1
CC(=O)O[C@H]1C[C@@H]2OC3C=C(C)CCC3(C)[C@@]1(C)[C@@]21CO1 (stereo partly specified)	0.6	83.8*	x	1.8	-14.9	-6.6
OC[C@H]1Nc2ccc(C#Cc3cccnc3)cc2[C@H]2NCC[C@H]21	0.7	3.7	x	-0.9	x	x
O=C(Cc1ccccn1)N1CCCCN2[C@H](CO)[C@@H](c3ccc(C#Cc4ccccc4)cc3)[C@H]2C1	2.0	11.1	-2.1	-9.0	x	x
O=C1C(=O)c2ccccc2-c2ccccc21	0.5	37.5	-2.2	3.8	-4.6	166.9*
Cc1ccc(/C=C2\C(=O)NC(=O)N(Cc3ccccc3Cl)C2=O)o1	49.9*	x	x	2.1	4.4	1.0
O=C1C(=O)c2cccc3cccc1c23	0.2	x	x	-2.5	-1.7	1.4
C[N+](C)(C)CC1CCCC1=O (stereo unspecified)	79.6*	-7.1	x	1.8	-5.4	0.0
C[N+]1(C)[C@@H]2CC[C@H]1CC(OC(=O)[C@@H](CO)c1ccccc1)C2 (stereo partly specified)	27.5	-15.8	2.8	-0.6	-18.6	1.3
C[C@H]1CN([C@@H](C)CO)C(=O)c2c(c3ccccc3n2C)-c2ccccc2CO[C@H]1CN(C)C(=O)Oc1ccccc1	1.6	x	x	0.3	x	x
O=C(Cc1ccccc1)N1C[C@@H]2[C@H](c3ccccc31)[C@@H](CO)N2Cc1ccccc1	-2.0	-7.3	4.8	-3.0	x	x
CNc1cc(Cl)c2nonc2c1[N+](=O)[O-]	4.4	68.2*	x	-5.6	-9.3	13.3
CC[C@H](C)[C@@H]1NC(=O)CNC(=O)c2csc(n2)[C@H](C(C)(C)O)OC(=O)C(C)(C)[C@H](CCCC(C)(Cl)Cl)OC(=O)c2csc1n2	0.4	59.7*	-6.2	0.1	-3.1	x
CCCN1[C@@H]2c3cccc(=O)n3C[C@H]1[C@H](CO)[C@H]2C(=O)N(C)C	-3.7	x	-3.0	0.1	x	x
COc1ccc(Oc2cc(NC(=O)c3nn(C)cc3[N+](=O)[O-])cc([N+](=O)[O-])c2)cc1	0.2	78.1*	-1.5	0.9	-7.6	1.2
N#Cc1cccc(-c2ccc([C@@H]3[C@@H](CO)N4CCCCN(C(=O)Cc5ccccc5)C[C@H]34)cc2)c1	-3.4	3.3	1.9	0.3	x	x
CCN1C[C@]2(COC(=O)c3ccccc3N)CC[C@H](OC)C34[C@@H]5C[C@H]6[C@H](OC)[C@@H]5[C@](O)(C[C@@H]6OC)[C@@](O)([C@H]13)[C@@H](OC)[C@@H]42	-2.1	x	0.0	2.2	-23.9	44.8*
O=c1[nH]c2ccccc2n1C1CCN(C(CCc2ccccc2)c2nnnn2Cc2ccccc2)CC1 (stereo unspecified)	0.9	103.5*	4.7	-8.8	-4.9	x
COCC(=O)N1[C@@H]2Cn3c(ccc(C4=CCCC4)c3=O)[C@H]1[C@@H](C(=O)OC)[C@@H]2CO	-0.1	-9.9	-0.1	3.5	x	x
O=C(Cc1cccnc1)N1CCCCN2[C@H](CO)[C@H](c3ccc(/C=C/c4ccccc4)cc3)[C@H]2C1	0.0	2.2	2.8	-0.9	x	x
SMILES	ERAP1 HTS inh	PGC1a acetyl inh	PglD DTNB	ERp5 block	CaV13 ICDI inh	PDI turbidity
O=C(Cc1cccnc1)N1CCCCN2[C@H](CO)[C@@H](c3ccc(/C=C/c4ccccc4)cc3)[C@H]2C1	-0.9	4.5	2.2	-7.5	x	x
CC1CC(C)(O)CC(C(O)CC2CC(=O)NC(=O)C2)C1=O (stereo unspecified)	1.7	76.9*	x	-3.0	-6.8	-48.1
C/C=C/c1ccc(C2[C@@H]3CN(C(=O)C4CCOCC4)C[C@H]2N3)cc1 (stereo partly specified)	1.4	2.9	x	1.8	x	x
C[N+]1(C)CCc2cc3c(cc2[C@H]1[C@@H]1OC(=O)c2c1ccc1c2OCO1)OCO3	52.6*!	-18.9	-1.7	-0.1	-5.6	2.0
C[C@H]1CCC/C=C/C2C[C@H](O)CC2[C@H](O)/C=C/C(=O)O1 (stereo partly specified)	x	72.2*	3.5	x	x	-1.4
NC(=O)c1cn(C2OC(CO)C(O)C2O)c2ncnc(N)c12 (stereo unspecified)	4.8	92.6*!	-6.9	3.2	-6.4	-4.7
C[C@]12CC[C@H](O)C[C@H]1CC[C@@H]1[C@@H]2CC[C@]2(C)[C@@H](C3=CC(=O)OC3)CC[C@]12O	-3.1	21.1	3.0	2.7	-5.0	5.1
Cc1ccccc1S(=O)(=O)N1[C@@H]2c3ccc(-c4cccnc4)c(=O)n3C[C@H]1[C@H](CO)[C@H]2C(=O)O	0.3	x	-1.7	1.0	x	x
COc1ccc(-c2ccc([C@@H]3[C@H](CO)N4CCCCN(C(=O)Cc5ccccc5)C[C@@H]34)cc2)cc1	1.2	0.8	3.8	-0.6	x	x
CC(=O)OC1CC2OC3C=C(C)CCC3(C)C1(C)C21CO1 (stereo unspecified)	8.1	87.2*	-1.2	-3.8	x	x
Cc1ccccc1-c1ccc([C@@H]2[C@H]3CN(C(=O)Cc4ccccn4)CCCCN3[C@H]2CO)cc1	1.7	x	2.0	-7.9	x	x

Bioassay records as filed in PubChem.
